For 91 compounds, activation results are on record in PubChem BioAssay AID602247 (The Scripps Research Institute Molecular Screening Center, 2012).

Screen size: about 360,000 compounds; about 80 (0.02%) were called active.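 Rule for the calls: active = activation above the run cutoff, the mean activation of all test compounds plus 3 SD (cut at about 40% in these data); inactive = the rest.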 Only a selection was taken, and actives are over-represented in it overall.

The experiment in a line: nonselective calcium activators in parental CHO-K1 cells, primary screen, counter-screen for M1 PAM project, cell-based, Fluo-8 calcium fluorescence, full deck, 1536-well (AID 602247).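 Note: peak over basal fluorescence ratio in a 140 s read after ATP addition.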 The conditions noted are these: parental CHO-K1, ATP EC20, Fluo-8 calcium fluorescence; at 3 µM; stronger effect = higher value; 0% at ATP EC20, 100% at ATP max. On the technique in general: The purpose of a counterscreen is to sort out artefacts and off-target activity.
Take `Cc1cc(C)n(-c2nnc(C)n2NC(=O)c2cccc(Cl)c2)n1`: the activation was 9.43% (inactive).

For the compound `CC(NC(=O)c1cc2cc(Cl)ccc2oc1=N)c1ccccc1` (stereo unspecified), the activation was 4.16% (inactive).

As for `C[C@@H]1CN([C@@H](C)CO)C(=O)c2cc(NS(C)(=O)=O)ccc2O[C@@H](C)CCCCO[C@H]1CN(C)C(=O)Nc1ccc2c(c1)OCO2`, the activation was 5.94% (inactive).

On to `CCc1ccc(OCC(=O)NCC(c2ccc(Cl)cc2)N2CCCCC2)cc1` (stereo unspecified), for which the activation is 11% (inactive).

For the compound `O=C(OCC(=O)N1CCN(C(=O)c2ccco2)CC1)c1ccccc1Cc1ccccc1`, the activation was 8.99% (inactive).

With `NC(=O)c1ncn([C@@H]2O[C@H](CN=C3NS(=O)(=O)c4ccccc43)[C@@H](O)[C@H]2O)n1`, the activation was 12.9% (inactive).

Regarding `COc1ccc(NC(=O)CNc2cc(S(=O)(=O)N3CCOCC3)ccc2N2CCOCC2)c(OC)c1`, the activation was 9.94% (inactive).

As to `CCCCOc1ccc(C(=O)NCC(=O)OCC(=O)c2c(N)n(C)c(=O)n(C)c2=O)cc1`, the activation was -1.27% (inactive).

For `O[C@H]1C[C@H](c2ccc(Cl)cc2)N(Cc2cccs2)C[C@@H]1n1cc(C2CC2)nn1`, the activation was 47.2% (active).

Take `C[C@H](NC(=O)[C@@H]1CCCN1C(=O)[C@@H]1CCCN1C(=O)c1ccccc1)c1ccccc1`: the activation is 20.5% (inactive).

With `O=C(c1ccc(=O)[nH]c1)N(Cc1ccco1)C1(C(=O)NC2CCCCC2)CCCCC1`, the activation was 7.15% (inactive).

Turning to `O=C(CN1CCN(C(=S)NC2CCCC2)CC1)Nc1ccc(Oc2ccccc2)cc1`, the activation is -1.33% (inactive).

For the compound `CCOc1cc(/C=N/NC(=O)c2c(C)nc3ccc(Cl)cn23)ccc1O`, the activation was -3.92% (inactive).

Regarding `COc1ccc(OC)c(NC(=O)CSc2nc3cccnc3n2C)c1`, the activation was 9.99% (inactive).

Consider `Cn1c(=O)oc2cc(S(=O)(=O)N3CCC(C(=O)Nc4ccc(OC(F)(F)F)cc4)CC3)ccc21`, for which the activation was 29.6% (inactive).

On to `CCOC(=O)c1c(C)n(C)c2ccc(OC)c(NC(=O)CN3CCC4(CC3)OCCO4)c12`, for which the activation is 7.82% (inactive).

Consider `CCc1ccc(N2CC(C(=O)NC3=NCCS3)CC2=O)cc1` (stereo unspecified), for which the activation is -0.63% (inactive).

On to `Cc1c(Br)c([N+](=O)[O-])nn1C(C)C(=O)Nc1nccs1` (stereo unspecified), for which the activation was 3.45% (inactive).

Turning to `Nc1nc(SCC(=O)Nc2ccc(Cl)cc2C(F)(F)F)n[nH]1`, the activation is 5.7% (inactive).

As to `O=C(Nc1ccc(Br)cc1F)C1CC(=O)N(C2CCCCC2)C1` (stereo unspecified), the activation was 9.78% (inactive).

Take `CC(NC(=O)COc1cccnc1[N+](=O)[O-])c1ccc(Cl)cc1Cl` (stereo unspecified): the activation is -1.02% (inactive).

In the case of `CSc1ccc(S(=O)(=O)NCC(=O)OCC(=O)NC2(C#N)CCCCC2)cc1[N+](=O)[O-]`, the activation was -4.9% (inactive).

In the case of `CN[C@H](C(=O)NC[C@H]1O[C@@H](n2cnc3c(N)ncnc32)[C@H](O)[C@@H]1O)[C@@H](C)OCc1ccccc1`, the activation is 11.7% (inactive).

Take `O=[N+]([O-])c1ccc(N2CCN(c3ccc(F)cc3)CC2)cn1`: the activation is -7.83% (inactive).

Regarding `Cc1ccc(NC(=S)Nc2ncccc2C)c(C)c1`, the activation is 14.7% (inactive).

Take `CCn1c(O)c(N=NC2=NC(=O)CS2)c2cc(C)ccc21`: the activation is -3.3% (inactive).

For the compound `Cc1ccc(C(=O)O)cc1N1C(=O)CCCC1=O`, the activation is 17.6% (inactive).

Regarding `Cc1ccc(N2CCN(c3ccc(C)cc3)C2c2ccccn2)cc1`, the activation was -7.38% (inactive).

As to `CCOc1cc(C2C(C(=O)OC(C)C)=C(C)NC3=C2C(=O)CCC3)cc([N+](=O)[O-])c1O` (stereo unspecified), the activation is 14.9% (inactive).

As for `CCOc1ccccc1NC(=O)NC1CCCCCCC1`, the activation is 20% (inactive).

Turning to `CCOc1ccccc1NC(=O)C1CCN(S(=O)(=O)c2c(C)nn(C)c2C)CC1`, the activation was -1.01% (inactive).

Consider `CCC(C(=O)Nc1ccc(C(C)C)cc1)c1ccccc1` (stereo unspecified), for which the activation is 7.1% (inactive).

Take `CCCNC(=S)N1CCCC(c2nc3ccccc3[nH]2)C1` (stereo unspecified): the activation is 14.2% (inactive).

As for `CC(=O)NC1=NC(=O)CS1`, the activation is 15.2% (inactive).

Consider `CC(NC(=O)CN(C)S(=O)(=O)c1ccc(F)cc1)C1CC2CCC1C2` (stereo unspecified), for which the activation was 9.24% (inactive).

As to `O=c1cc(CN2CCN(S(=O)(=O)/C=C/c3ccccc3)CC2)c2ccc(O)cc2o1`, the activation is -3.7% (inactive).

Regarding `O=C(/C=N/O)Nc1ccccc1`, the activation is 6.67% (inactive).

As for `Cc1cc(C)c(S(=O)(=O)N(C)CC(=O)NCC2CCCO2)c(C)c1` (stereo unspecified), the activation was -22.7% (inactive).

For `Cc1ccc(C)c(OCCC(=O)Nc2cccc(S(=O)(=O)N3CCCC3)c2)c1`, the activation was 10.7% (inactive).

Turning to `O=C(N[C@H]1C/C=C\C(c2cccc(F)c2)N(Cc2ccccc2)C(=O)C1)OCC1c2ccccc2-c2ccccc21` (stereo partly specified), the activation is -2.24% (inactive).

Turning to `CC(OC(=O)CNC(=O)c1cccc(F)c1)C(=O)NC1CCCCC1C` (stereo unspecified), the activation is 10.1% (inactive).

Turning to `C/C(N)=C(\C#N)C(=O)NCCc1ccccn1`, the activation was 21.8% (inactive).

As for `COCCn1c(=O)[nH]c2cc(C(=O)NCc3cccnc3)ccc2c1=O`, the activation is 6.89% (inactive).

With `CC1(C)O[C@@H]2[C@H](O1)[C@@H](CO)O[C@H]2n1c(N2CCCCC2)nc2c(N)ncnc21`, the activation is 11.6% (inactive).

For `NC1=NC2(CCCCC2)N(c2ccc(F)cc2F)C(N)=N1`, the activation was -9.48% (inactive).

Turning to `O=C(NC1CCCC1)C(c1ccc(N2CCOCC2)cc1)N(C(=O)c1ccco1)c1ccccc1F` (stereo unspecified), the activation is 4.16% (inactive).

With `O=C(NCc1ccccc1)C(c1ccco1)N(C(=O)c1csnn1)c1ccccc1F` (stereo unspecified), the activation was -7% (inactive).

Regarding `CCOc1cc2c(Cl)ncnc2c(OCC)c1OCC`, the activation was -10.2% (inactive).

As to `COc1cccc(-c2nc3n(n2)C(c2ccccc2Cl)C(C(N)=O)=C(C)N3)c1` (stereo unspecified), the activation is 3.28% (inactive).

In the case of `CCOc1ccccc1-c1cc(C(=O)N/N=C(\C)c2cccnc2)c2ccccc2n1`, the activation was 15.1% (inactive).

As for `CCOC(=O)C1CCN(CCC(=O)Nc2cccc(C)c2)CC1`, the activation was -4.96% (inactive).

For the compound `O=S(=O)(NC1CCCCC1N1CCN(c2ccccc2F)CC1)c1ccccc1` (stereo unspecified), the activation was 19.1% (inactive).

As to `CCN1C(=NCC(C)C)N[C@@H](CCc2ccccc2)[C@H](C(=O)NCC(C)C)[C@H]1C`, the activation is 8.06% (inactive).

As for `CCCCCc1c(Cc2ccccc2)ncn1CCc1ccccc1OC`, the activation is 3% (inactive).

For the compound `Cc1ccc(Cn2cc(C(=O)NN)c(=O)c3ccc(F)cc32)cc1`, the activation was -28.1% (inactive).

On to `C=CCn1c(COc2ccccc2F)nnc1SCC(=O)N1CC(=O)Nc2ccccc21`, for which the activation was 15.7% (inactive).

Take `Cc1cccc(N2C(=O)C3C(c4ccccc4)OC4(C(=O)c5ccccc5C4=O)C3C2=O)c1` (stereo unspecified): the activation was 10.9% (inactive).

With `O[C@@H]1C[C@H](c2ccccc2)N(Cc2cccs2)C[C@H]1n1cc(C2CC2)nn1`, the activation is 31.2% (inactive).

Consider `COc1ccc(C2=NOC(Cn3nc(C(=O)NCc4ccc5c(c4)OCO5)cc3-c3ccccc3)C2)cc1` (stereo unspecified), for which the activation was 14.9% (inactive).

For the compound `O=C(NNS(=O)(=O)c1ccc([N+](=O)[O-])cc1)C1CCCCC1`, the activation is -9.25% (inactive).

In the case of `CC(C)NC(=O)c1ccccc1S(=O)c1ccccc1C#N` (stereo unspecified), the activation is 0.52% (inactive).

Take `CCOC(=O)c1sc(N)c(C#N)c1COC(=O)C1=COCCO1`: the activation was -16.5% (inactive).

Take `COc1cccc(CNCc2ccc3c(c2)OCO3)c1`: the activation is 18.7% (inactive).

On to `CC(=O)O[C@H]1CC[C@@]2(C)[C@@H](CC[C@@H]3[C@@H]2CC[C@]2(C)[C@@H](C(C)(C)O)C[C@@H]32)C1`, for which the activation was 4% (inactive).

Consider `CC(C)C(=O)N1CC(=O)Nc2ccc(F)cc2C1c1ccc(F)cc1` (stereo unspecified), for which the activation was 3.77% (inactive).

Take `COc1ccc(OC)c(S(=O)(=O)N2CCCC(C(=O)NCCc3ccccc3)C2)c1` (stereo unspecified): the activation is -2.03% (inactive).

With `S=C(Nc1ccc2c(c1)OCO2)N1CCCC1`, the activation was 12.1% (inactive).

Consider `O=C(CSc1nnnn1-c1ccc2c(c1)CCC2)Nc1ccc2c(c1)OCCO2`, for which the activation was -11.2% (inactive).

Turning to `CCC(=O)c1ccc(OCC(=O)N(CC)CC2COc3ccccc3O2)cc1` (stereo unspecified), the activation was 15.6% (inactive).

For the compound `O=C(Cn1cc(C(F)(F)F)ccc1=O)N/N=C/c1ccc(Cl)cc1Cl`, the activation is 3.42% (inactive).

Consider `Cc1ccc(SCCN2C(=O)NC(C)(C)C2=O)cc1`, for which the activation was 11.2% (inactive).

Regarding `COc1ccc(CCN2CC(C(=O)OCC(=O)NCc3ccccc3Cl)CC2=O)cc1OC` (stereo unspecified), the activation was -3.82% (inactive).

Consider `CCCN1CNC(=S)N(CCc2ccccc2)C1`, for which the activation was -4.97% (inactive).

For `CC(=O)NC1C(Oc2ccc(C)cc2)OC2COC(c3ccco3)OC2C1O` (stereo unspecified), the activation is -5.49% (inactive).

For the compound `C#CCCOC(=O)N1C2=NC(C(=O)OC)=C(C(=O)OC)[C@@H]3N(C)c4ccc(OC)cc4[C@]23C[C@H]1C(=O)OC`, the activation was -12.8% (inactive).

Turning to `Cc1ccc(/C=C2\CCn3c2nc2cc(C(=O)O)ccc2c3=O)c(C)c1`, the activation is 17.1% (inactive).

In the case of `Cc1ccc(-c2ccc(C3=CC(=O)CC(C)(C)C3=O)cc2)cc1`, the activation is 8.88% (inactive).

In the case of `CCC(C(=O)NC1CCCC1)N(C(=O)Cn1nnc(-c2ccc(C)o2)n1)c1ccc(OC)c(OC)c1` (stereo unspecified), the activation was -0.54% (inactive).

With `Cc1ccc(C)c(NC(=O)C2CC(=O)N(C(C)C)C2)c1` (stereo unspecified), the activation was 12.2% (inactive).

On to `O=C(CCCCCn1c(=S)[nH]c2ccsc2c1=O)NC1CCCCC1`, for which the activation is 16.9% (inactive).

As to `COc1ccc(-c2ccc(C(=O)NC(C)C)c3occc23)c(C)c1`, the activation was 11% (inactive).

Consider `Cc1c(C#N)c2ncn(CC#N)c(=O)c2n1-c1ccccc1`, for which the activation is 10.7% (inactive).

For `CC(C)COc1ccc(C(=O)OCC(=O)NCCC2=CCCCC2)cc1`, the activation was 0.12% (inactive).

With `COc1ccc(C(=O)N2CCC(C(=O)Nc3ccc(C)cc3)CC2)cc1`, the activation is 28.6% (inactive).

With `CC1(C(=O)NS(=O)(=O)c2cccs2)CCN1C(=O)Cc1ccc(-c2ccccc2)cc1` (stereo unspecified), the activation was 13% (inactive).

Regarding `O=C1CC(C(F)(F)C(F)(F)C(F)(F)C(F)(F)F)=Nc2ccccc2N1`, the activation is 17.5% (inactive).

Turning to `COc1ccc(-n2ncc3c2CC(C)(C)CC3NC(=O)CCc2c(C)noc2C)cc1` (stereo unspecified), the activation is -2.15% (inactive).

In the case of `CC(=O)Nc1ccc(NC(=O)CSCc2cnn(-c3ccccc3)c2-n2cccc2)cc1`, the activation was 1.5% (inactive).

As for `Nc1scc(-c2ccncc2)c1Cl`, the activation is 13.6% (inactive).

`COC(=O)Cn1cnc2scc(-c3ccc(C)c(C)c3)c2c1=O`: the activation was 12.6% (inactive).

On to `C/C(=N/NC(=O)CSc1ccccn1)c1ccc([N+](=O)[O-])cc1`, for which the activation was 22.4% (inactive).
